Screens: PubChem BioAssay, National Center for Advancing Translational Sciences (NCATS)
Hits are enriched below; roughly 2.8% of the tested compounds scored in any of these assays.
POLB inh: blocks human DNA polymerase beta activity; P06746; Pol beta primer extension/strand displacement, fluorescence kinetic; AID 485314; actives 1.3% (n = 340,000); Potency, µM (series often up to 114 µM), for inactives: at the highest dose activity change, negative = inhibition, actives largely listed as inhibitors; further: potency means the concentration at half of the fitted maximal effect; on the % scale 0 is the no-effect control and ±100 the full control effect
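Enzyme-only controls used 10 nM Pol beta; buffer lacking enzyme served as negative control. Compound preincubated 15 min, then 50 nM substrate added; 0 and 10 min reads at room temperature.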
Pol kappa inh-1: DNA polymerase kappa (human) inhibition; purified Pol kappa, fluorescent DNA synthesis assay, 10 min; Potency, µM (highest dose often 107 µM), for inactives: top-dose activity, negative = inhibition, usual class: inhibitors; actives 0.53% (n = 400,000); AID 588579; further: potency means the concentration at half of the fitted maximal effect; on the % scale 0 is the no-effect control and ±100 the full control effect
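Kinetic fluorescence readout at 0 and 10 min followed reaction start with substrate at 50 nM final. Beforehand, enzyme (10 nM Pol kappa) stood 15 min with compound at room temperature; buffer-only wells were negative controls.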
Pol iota inh: inhibitors of human DNA polymerase iota | Q9UNA4 | Pol iota fluorescent replication assay, 10 min | Potency, µM (top dose mostly 115 µM), without a hit: at the top dose activity, negative = inhibition, usual class: inhibitors | actives 1% (n = 390,000); further: potency means the concentration at half of the fitted maximal effect
Target sequence (Q9UNA4 whole entry, looked up): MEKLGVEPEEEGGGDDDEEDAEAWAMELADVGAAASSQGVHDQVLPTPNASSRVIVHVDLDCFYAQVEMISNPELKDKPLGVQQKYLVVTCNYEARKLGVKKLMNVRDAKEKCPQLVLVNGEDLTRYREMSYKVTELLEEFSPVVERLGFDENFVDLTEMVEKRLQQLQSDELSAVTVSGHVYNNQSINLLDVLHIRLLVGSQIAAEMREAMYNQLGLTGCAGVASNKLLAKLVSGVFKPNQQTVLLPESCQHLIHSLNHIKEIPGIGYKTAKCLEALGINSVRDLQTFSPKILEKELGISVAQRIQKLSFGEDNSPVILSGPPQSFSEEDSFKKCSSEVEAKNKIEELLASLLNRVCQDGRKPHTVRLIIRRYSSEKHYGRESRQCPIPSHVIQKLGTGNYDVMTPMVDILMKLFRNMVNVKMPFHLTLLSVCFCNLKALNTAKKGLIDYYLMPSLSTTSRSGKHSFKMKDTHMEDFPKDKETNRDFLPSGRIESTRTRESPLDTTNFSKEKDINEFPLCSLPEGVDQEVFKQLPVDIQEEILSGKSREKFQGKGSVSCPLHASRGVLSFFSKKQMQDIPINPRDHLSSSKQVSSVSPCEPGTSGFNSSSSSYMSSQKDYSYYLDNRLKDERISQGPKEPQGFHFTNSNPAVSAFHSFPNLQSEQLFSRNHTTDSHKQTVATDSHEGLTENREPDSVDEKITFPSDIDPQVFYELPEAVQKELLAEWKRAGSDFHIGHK
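Pol iota at 10 nM preincubated 15 min with compounds at room temperature; reaction started with fluorescent substrate, 50 nM final. Fluorescence read kinetically at 0 and 10 min; buffer-only wells as negative control.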
PI5P4K alpha inh: blocks human PI5P4K alpha kinase activity | max response, % | PI5P4Kalpha enzyme, ADP-Glo luminescence, 60 min; hits give low values | actives 1.2% (n = 330,000); active means max response of -50% or lower; inconclusive means between -30% and -50%; inactive means -30% or higher; further: value at the top dose of about 77 µM; on the % scale 0 is the no-effect control and ±100 the full control effect
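Quantitative HTS of the MLSMR library against PI5P4Kalpha with substrate. ATP added last at 5 microM final; room temperature, 60 minutes. Remaining ATP depleted, ADP converted and read as luminescence.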
WRN helicase inh: WRN helicase (human) inhibition. Potency, µM (titrated, usually from 114 µM), for the others: at the highest dose activity change, negative = inhibition, usual class: inhibitors. Q14191. WRN helicase unwinding, fluorescent forked duplex, kinetic. actives 0.46% (n = 360,000); further: potency means the concentration at half of the fitted maximal effect; on the % scale 0 is the no-effect control and ±100 the full control effect; nearly all actives have a fitted effect of over 55% in size
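WRN at 20 nM final was preincubated with compound for 15 min at room temperature; reaction started with 100 nM forked duplex oligonucleotide carrying fluorophore and quencher plus 2 mM ATP (final). Unwinding followed kinetically by red fluorescence (ex 525/em 598 nm).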
Pol eta inh-1: inhibitors of human DNA polymerase eta; Q9Y253; recombinant Pol eta, fluorescent DNA replication assay; Potency, µM (doses to about 114 µM), without a hit: top-dose activity change, negative = inhibition, actives largely listed as inhibitors; actives 1.2% (n = 390,000); AID 588591; further: potency means the concentration at half of the fitted maximal effect; on the % scale 0 is the no-effect control and ±100 the full control effect
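Pol eta (10 nM) was preincubated with compounds for 15 min at room temperature, after which fluorescent replication substrate (50 nM final) was added to start the reaction. Fluorescence was read kinetically at 0 and 10 min.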
GALK confirm: galactokinase (human) inhibition, confirmation | shares compounds with Pol eta inh-1 | Potency, µM (titrated, usually from 115 µM), for the others: at the top dose activity, negative = inhibition, usual class: inhibitors | actives 70% (n = 150) | AID 2015 | purified GALK, Kinase-Glo ATP depletion luminescence
GALK redox cs: counter-screen for GALK inhibitors: redox cycling H2O2 generation | shares compounds with Pol eta inh-1 | actives 40% (n = 150) | AID 2035 | Potency, µM (highest dose often 115 µM), for inactives: top-dose activity change, negative = H2O2 signal, hits mostly inhibitors | Phenol red-HRP H2O2 redox cycling, absorbance 600 nm
HEK293 viability: HEK-293 cytotoxicity, GALK inhibitor secondary; actives 10% (n = 170); HEK-293 viability, ATP luminescence (CellTiter-Glo), 24/48 h; Potency, µM (doses to about 46.1 µM), for the others: at the top dose activity change, negative = cytotoxicity, most hits filed as inhibitors; shares compounds with Pol eta inh-1; AID 2547; further: potency means the concentration at half of the fitted maximal effect; on the % scale 0 is the no-effect control and ±100 the full control effect
Pol kappa inh-2: Pol kappa (human) inhibition, cherry-pick confirmation | shares compounds with Pol eta inh-1 | purified Pol-kappa, fluorescent strand-displacement substrate | Potency, µM, hits mostly inhibitors | actives 76% (n = 920) | AID 720501; further: potency means the concentration at half of the fitted maximal effect
Pol eta inh-2: confirmation of human DNA polymerase eta inhibitors | shares compounds with Pol eta inh-1 | Pol eta primer extension, TAMRA/BHQ fluorescence, 10 min | Potency, µM, most hits filed as inhibitors | actives 64% (n = 2,600) | AID 720502; further: potency means the concentration at half of the fitted maximal effect
* hit, by the source's call; ! = a repeat was not active; [ ] = another dose, or the depositor's remark. Unless noted, the call rests on the fitted dose curve; in most records, active means well fitted curve in the direction sought with a large enough effect; inconclusive means small, poorly fitted or top-dose-only effect, or another doubt; inactive means no such curve, though single readings can be large; an effect the other way counts as inactive or inconclusive.

What do the screens show for `O=CC(=O)c1ccc(Cl)cc1`?
Pol kappa inh-1: 9%; Pol iota inh: 21%

What do the screens show for `COCCCNC(=O)CSc1nc2cc3c(cc2c(=O)n1CCCCCC(=O)NCCc1ccc(OC)c(OC)c1)OCO3`?
POLB inh: 2%; Pol kappa inh-1: -5%[60.1 µM]; Pol iota inh: 23%; Pol eta inh-1: -19%

Results for O=C(CNC(=O)c1ccco1)NC1CCCCCC1 ?
Pol kappa inh-1: 1%; Pol iota inh: -20%; PI5P4K alpha inh: 0; WRN helicase inh: 5%; Pol eta inh-1: -1%

What do the screens show for `Cc1ccccc1N=Cc1cc2c(cc1[N+](=O)[O-])OCO2`?
POLB inh: 11%; Pol kappa inh-1: -11%; Pol iota inh: 31%; PI5P4K alpha inh: -7; WRN helicase inh: -22%[57.1 µM]; Pol eta inh-1: -15%

Results for Cc1cccc(N2CCN(S(=O)(=O)c3ccc4[nH]c(=O)ccc4c3)CC2)c1C ?
POLB inh: -19%; Pol kappa inh-1: -26%; Pol iota inh: inconclusive; PI5P4K alpha inh: -2; WRN helicase inh: -7%; Pol eta inh-1: 5%

What do the screens show for `C/C(=N\Nc1ccc(Cl)c(C(=O)O)c1)c1ccc2c(c1)OCO2`?
POLB inh: inconclusive; Pol kappa inh-1: inconclusive; Pol iota inh: 46%; PI5P4K alpha inh: -23; WRN helicase inh: -25%; Pol eta inh-1: inconclusive

Results for CN(C(=O)/C=C/c1ccco1)c1ccccc1C(=O)O ?
POLB inh: 18µM*; Pol kappa inh-1: inconclusive; Pol iota inh: inconclusive; PI5P4K alpha inh: 2; WRN helicase inh: -9%; Pol eta inh-1: 45µM*; Pol eta inh-2: inconclusive

What do the screens show for `CN(N=O)c1ccc2c(c1)Cc1ccccc1-2`?
Pol kappa inh-1: 6%; Pol iota inh: 21%

Results for Cc1ccc(-c2ccc(C(=O)Nc3ccccc3)o2)c2ccccc12 ?
POLB inh: 14%; Pol kappa inh-1: -4%; Pol iota inh: -3%; PI5P4K alpha inh: 8; WRN helicase inh: -11%; Pol eta inh-1: -17%

What do the screens show for `CN(C)CCCn1c2c3ccccc3ccc2c2oc(=O)c3ccccc3c21`?
Pol kappa inh-1: 50µM*!; Pol iota inh: 14µM*; PI5P4K alpha inh: 0; WRN helicase inh: -5%[11.6 µM]; Pol eta inh-1: inconclusive; Pol eta inh-2: inconclusive

How did CNC(=S)N/N=C/c1ccc(-c2ccc(C(=O)O)cc2)o1 do in these assays?
POLB inh: inconclusive; Pol kappa inh-1: inconclusive; Pol iota inh: inconclusive; PI5P4K alpha inh: -62*; WRN helicase inh: -8%[11.6 µM]; Pol eta inh-1: 22µM*; Pol eta inh-2: 34*

Results for COc1ccc(-c2nc3nc(C)cc(Nc4cccc(C(F)(F)F)c4)n3n2)cc1 ?
POLB inh: inconclusive; Pol kappa inh-1: -7%; Pol iota inh: -17%; Pol eta inh-1: inconclusive; Pol kappa inh-2: 19*

How did C[C@@H]1[C@H](c2ccccc2)OCCS(=O)(=O)N1Cc1ccccc1Br do in these assays?
Pol kappa inh-1: -17%; Pol iota inh: 3%

Results for CC(NC(=O)c1ccccc1)C(=O)N/N=C/c1ccco1 (stereo unspecified) ?
POLB inh: 2%; Pol kappa inh-1: 4%; Pol iota inh: -23%; PI5P4K alpha inh: -10; WRN helicase inh: 4%; Pol eta inh-1: 4%

How did O=C(O)CNC(=O)CC1S/C(=N/N=C2/NC(=O)CS2)NC1=O (stereo unspecified) do in these assays?
POLB inh: -2%; Pol kappa inh-1: -26%; Pol iota inh: inconclusive; PI5P4K alpha inh: inconclusive; WRN helicase inh: -11%[57.1 µM]; Pol eta inh-1: 45µM*; Pol kappa inh-2: inconclusive

Results for O=C(CN1CCCc2ccccc21)NC(=O)NCc1ccco1 ?
POLB inh: 7%; Pol kappa inh-1: -22%; Pol iota inh: 3%; WRN helicase inh: -5%; Pol eta inh-1: 1%

How did Cc1ccccc1NC(=O)NC1(C(=O)N2CCOCC2)CCCCC1 do in these assays?
POLB inh: -2%; Pol kappa inh-1: -6%; Pol iota inh: -1%; PI5P4K alpha inh: -1; WRN helicase inh: 0%; Pol eta inh-1: -10%

Results for CC1=C2C(CCS2(=O)=O)CC2(C1)C(=O)OC(C)(C)OC2=O (stereo unspecified) ?
POLB inh: inconclusive; Pol kappa inh-1: inconclusive; Pol iota inh: inconclusive; PI5P4K alpha inh: -13; WRN helicase inh: -27%; Pol eta inh-1: 79µM*; Pol eta inh-2: inconclusive

Results for COc1cc(C(=O)OCC(=O)NC2CCS(=O)(=O)C2)c([N+](=O)[O-])cc1OC (stereo unspecified) ?
POLB inh: 22%; Pol kappa inh-1: 2%; Pol iota inh: 124%; PI5P4K alpha inh: -9; WRN helicase inh: 1%; Pol eta inh-1: -3%

What do the screens show for `NC(CCC(=O)NC(CCSC(CC(=O)O)C(=O)O)C(=O)NCC(=O)O)C(=O)O` (stereo unspecified)?
Pol kappa inh-1: -7%[60.1 µM]

What do the screens show for `CCc1c(C)sc(NC(=O)CC#N)c1C#N`?
POLB inh: inconclusive; Pol kappa inh-1: inconclusive; Pol iota inh: 45µM*; WRN helicase inh: inconclusive; Pol eta inh-1: 22µM*; Pol eta inh-2: inconclusive
